Source: PubChem
JMJD2A Tudor inh – JMJD2A Tudor domain (human) inhibition. O75164. 390,000 tested, 4.4% active. AlphaScreen JMJD2A-Tudor / H3K4me3 peptide binding. Potency, µM (doses to about 114 µM), actives largely listed as inhibitors; also: nearly all actives have a fitted effect of over 50% in size
G9a block – inhibitors of human histone lysine methyltransferase G9a. G9a H3K9 monomethylation, AlphaScreen, 2 h. Potency, µM (series often up to 102 µM), hits mostly inhibitors. 350,000 tested, 8.8% active. AID 504332; also: nearly all actives have a fitted effect of over 75% in size
Target sequence (Q96KQ7 913-1193 limits assumed): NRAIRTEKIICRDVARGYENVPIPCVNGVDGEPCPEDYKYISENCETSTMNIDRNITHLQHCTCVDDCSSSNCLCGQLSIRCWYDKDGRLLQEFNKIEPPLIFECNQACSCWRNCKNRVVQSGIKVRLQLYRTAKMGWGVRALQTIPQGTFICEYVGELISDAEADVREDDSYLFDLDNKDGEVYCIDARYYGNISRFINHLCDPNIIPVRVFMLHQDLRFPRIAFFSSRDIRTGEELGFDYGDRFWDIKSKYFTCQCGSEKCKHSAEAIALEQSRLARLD
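AlphaScreen detection with an anti-monomethyl H3K9 antibody quantified product after a 2 h room-temperature reaction containing 500 nM biotinylated H3K9 peptide, 20 µM SAM and 20 nM enzyme, which had been preincubated 15 min with compound.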
HP1b binding inh – blocks HP1-beta chromodomain binding to methylated histone tails | P83916 | AlphaScreen HP1-beta / biotin-H3K9me3 peptide binding | Potency, µM (highest dose often 114 µM), actives largely listed as inhibitors | 390,000 tested, 0.56% active | AID 540317; also: nearly all actives have a fitted effect of over 70% in size
Target sequence (P83916 whole entry, looked up): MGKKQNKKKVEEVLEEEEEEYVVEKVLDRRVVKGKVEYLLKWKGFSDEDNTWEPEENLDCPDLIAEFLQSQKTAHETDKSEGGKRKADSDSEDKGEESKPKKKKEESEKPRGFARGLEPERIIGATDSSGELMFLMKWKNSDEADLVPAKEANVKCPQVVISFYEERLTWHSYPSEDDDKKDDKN
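Compound inhibition of the preformed complex between 50 nM HP1-beta and 50 nM biotinylated H3K9me3 peptide was read by AlphaScreen. Buffer was PBS pH 7.4 with 0.01% Tween-20. Incubations ran 30 min at room temperature, with 10 ug/mL donor/acceptor beads.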
BAZ2B inh – BAZ2B (human) inhibition | 360,000 tested, 4.4% active | AlphaScreen BAZ2B-H3K14Ac peptide displacement | Q9UIF8 | Potency, µM (highest dose often 114 µM), hits mostly inhibitors | AID 504333; also: nearly all actives have a fitted effect of over 60% in size
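Multi-concentration screen (max 110 uM) measuring displacement of acetylated histone H3 peptide from BAZ2B by AlphaScreen, using 50 nM protein, 50 nM peptide and 10 ug/mL streptavidin donor plus Ni-chelate acceptor beads.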
PLK1 PBD block – inhibitors of human PLK1 polo-box domain binding; Plk1 PBD binding of FITC phosphopeptide, fluorescence polarization; Potency, µM, hits mostly inhibitors; 360,000 tested, 2.8% active; AID 720504; also: series mostly up to about 57 µM; nearly all actives have a fitted effect of over 65% in size
ALOX12 inh – inhibitors of human 12S-lipoxygenase ALOX12; P18054; purified 12hLO, xylenol orange hydroperoxide absorbance; Potency, µM (doses to about 108 µM), usual class: inhibitors; 580,000 tested, 1.1% active
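Purified human 12hLO (150 nM final) in 25 mM Hepes, 0.01% Triton X-100, pH 7.0 was preincubated 15 min at room temperature with compound. Then 40 uM arachidonic acid was added, 30 min. Hydroperoxide was read by Fe-XO absorbance ratio 573/405 nm.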
Large screens that a line does not name were inactive; ! = repeats disagree. A selection: hits, their analogues and other compounds. The true share with any hit is near 9%. Calls follow the shape of the dose curve; as a rule, active = well fitted curve in the direction sought with a large enough effect; inconclusive = small, poorly fitted or top-dose-only effect, or another doubt; inactive = no such curve, though single readings can be large; an effect the other way counts as inactive or inconclusive.

CN1CCC(N2C[C@@H]3C[C@H](C2)c2c(NC(=O)NC4CCCCC4)ccc(=O)n2C3)CC1	none (no result: JMJD2A Tudor inh, G9a block, HP1b binding inh, BAZ2B inh, PLK1 PBD block)
COc1ccc(OC)c(C(O)C2CCCCN2)c1 (stereo unspecified)	none (no result: G9a block)
COc1cc2c(cc1OCc1ccccc1)N(C(=O)c1ccc3[nH]ccc3c1)CC21CCN(C)CC1	none (no result: JMJD2A Tudor inh, G9a block, HP1b binding inh, BAZ2B inh, PLK1 PBD block)
COCCNC(=O)[C@H]1CN2CCC1C[C@@H]2Cn1cc(COC)nn1 (stereo partly specified)	none (no result: JMJD2A Tudor inh, G9a block, HP1b binding inh, BAZ2B inh, PLK1 PBD block)
CCn1c(O)c(/C=N/NC(=O)c2ccccc2)c(=O)[nH]c1=S	JMJD2A Tudor inh 56.2µM, BAZ2B inh 39.8µM
CN(CCCC(=O)c1cccnc1)N=O	none (no result: JMJD2A Tudor inh, HP1b binding inh, BAZ2B inh, PLK1 PBD block)
CCOC(=O)c1c(-n2c(C)cc(C=C3C(=O)NC(=S)NC3=O)c2C)sc2c1CCCC2	JMJD2A Tudor inh inconclusive, G9a block inconclusive, BAZ2B inh inconclusive, PLK1 PBD block 0.3µM (no result: ALOX12 inh)
O=C1c2ccccc2-n2nnc(-c3ccccc3)c2C2c3ccccc3CCN12 (stereo unspecified)	ALOX12 inh inconclusive (no result: JMJD2A Tudor inh, G9a block, HP1b binding inh, BAZ2B inh)
CC(=O)c1ccc(OCC(=O)N2CCCC(N(C)Cc3ccccc3)C2)cc1 (stereo unspecified)	none
C=CCN1CC[C@]23c4c5ccc(O)c4O[C@H]2C(=O)CC[C@@]3(O)[C@H]1C5	G9a block 40µM!
C=CCn1c(O)c(C=NCCCOc2ccc(CC)cc2)c(=O)[nH]c1=S	G9a block inconclusive
CCOC(=O)C1=C(NC(=S)NC(=O)c2ccccc2)c2ccccc2CC12CCCC2	JMJD2A Tudor inh inconclusive, ALOX12 inh 20µM
O=C(O)c1cc(O)c(O)c(O)c1	G9a block 2µM, ALOX12 inh inconclusive (no result: JMJD2A Tudor inh, HP1b binding inh, BAZ2B inh, PLK1 PBD block)
COc1ccc(CNC(=O)N2[C@H]3CC[C@@H]2c2cnc(-c4ccccc4)nc2C3)cc1	none (no result: JMJD2A Tudor inh, G9a block, HP1b binding inh, BAZ2B inh, PLK1 PBD block)
CN1CCC2(CC1)C(C#N)=C(N)NC(S)=C2C#N	JMJD2A Tudor inh 3.98µM, G9a block 6.31µM, BAZ2B inh inconclusive, PLK1 PBD block inconclusive
CC(C)COP(=O)(OCC(C)C)C(O)c1cccnc1 (stereo unspecified)	none
Nc1c(C(=O)Nc2cccc(Br)c2)sc2nc3c(cc12)N1CCC3CC1	JMJD2A Tudor inh inconclusive, G9a block 12.6µM, ALOX12 inh inconclusive (no result: PLK1 PBD block)
C=CCN1CCC23c4c5ccc(O)c4OC2/C(=N/N=C2\CCC4(O)C6Cc7ccc(O)c8c7C4(CCN6CC=C)C2O8)CCC3(O)C1C5 (stereo unspecified)	G9a block 25µM (no result: JMJD2A Tudor inh, HP1b binding inh, BAZ2B inh, PLK1 PBD block)
NC(=O)C1=CN(C2OC(COP(=O)(O)OP(=O)(O)OC[C@H]3O[C@@H](n4cnc5c(N)ncnc54)[C@H](OP(=O)(O)O)[C@@H]3O)C(O)C2O)C=CC1 (stereo partly specified)	G9a block 10.6µM (no result: JMJD2A Tudor inh, HP1b binding inh, BAZ2B inh, PLK1 PBD block, ALOX12 inh)
CC1CCN(C(=O)c2ncn(C)c2C(=O)N2CCC(C)CC2)CC1	JMJD2A Tudor inh 22.4µM, PLK1 PBD block inconclusive, ALOX12 inh inconclusive (no result: G9a block, BAZ2B inh)
COc1ccc(Cn2c(O)c(/C=N/NC(=O)c3ccccc3O)c(=O)[nH]c2=O)cc1	JMJD2A Tudor inh 70.8µM, BAZ2B inh 50.1µM, ALOX12 inh inconclusive
Cc1ccc(N2C(=O)NC(=O)/C(=C\c3cc(C)n(-c4sc5c(c4C#N)CCCC5)c3C)C2=O)cc1	JMJD2A Tudor inh inconclusive, G9a block inconclusive, BAZ2B inh inconclusive, PLK1 PBD block 0.6µM, ALOX12 inh 35µM
C[C@]12CCC3C(CC[C@H]4C[C@@H](O)CC[C@]34C)[C@H]1CC[C@H]2O (stereo partly specified)	none (no result: G9a block, BAZ2B inh)
Cc1nn(C)c(C)c1P(=S)(c1c(C)nn(C)c1C)N(C)C	G9a block 14.1µM, PLK1 PBD block inconclusive, ALOX12 inh inconclusive
CC(=O)OCC1=C(C(=O)O)N2C(=O)C(NC(=O)CCCC(N)C(=O)O)C2SC1 (stereo unspecified)	none (no result: JMJD2A Tudor inh, HP1b binding inh, BAZ2B inh, PLK1 PBD block, ALOX12 inh)
Cn1c(O)c(C=NCCN2CCOCC2)c(=O)n(C)c1=S	G9a block 31.6µM, BAZ2B inh inconclusive
CCN(CC)c1ccc(N=Cc2c(O)n(-c3ccccc3C)c(=O)[nH]c2=O)cc1	JMJD2A Tudor inh inconclusive, G9a block inconclusive, BAZ2B inh inconclusive
